Measured values taken from PubChem BioAssay AID720517 (National Center for Advancing Translational Sciences (NCATS), 2013).
Records with an inconclusive call do not appear. Calls of active or inactive are those of the source. Calls follow the shape of the dose curve; as a rule, active = well fitted activation curve with a large enough effect; inconclusive = small, poorly fitted or top-dose-only effect; inactive = flat fitted curve, though single readings scatter.

test: qHTS for Inhibitors of Cell Surface uPA Generation: FP59 Counterscreen for Cherry-picked Compounds; conditions: FP59 anthrax toxin cytotoxicity counterscreen, cells; series mostly up to 115 µM; activity (protection from FP59): at the top concentration; also: 0% is about no effect

| Compound | activity (protection from FP59) |
| --- | --- |
| CCOC(=O)c1ccccc1N=Cc1c(O)c2ccccc2oc1=O | -1.49% (inactive) |
| Cc1ccc(NC2CCCN(C(=O)Cc3nonc3C)C2)cc1C (centres undefined) | -1.47% (inactive) |
| CCCN1CCN(CC(=O)Nc2nncs2)CC1 | -1.28% (inactive) |
| CCN(CC)C(=O)Cn1cc(/C=C(\C#N)C(=O)NC2CC2)c2ccccc21 | -1.32% (inactive) |
| Cc1cc(N2C(=O)C(O)=C(C(=O)c3ccco3)C2c2ccc(Cl)cc2)no1 (centres undefined) | -0.808% (inactive) |
| Cc1nc2nc(C)c(NS(=O)(=O)c3ccc(Cl)cc3)c(=O)n2[nH]1 | -1.36% (inactive) |
| CCCNC(=O)COc1coc(CN2CCN(c3ccccc3OC)CC2)cc1=O | -1.39% (inactive) |
| COc1cc(/C=C(/C#N)C(=O)Nc2ccccc2)ccc1OCc1ccc(C(=O)O)cc1 | 0.218% (inactive) |
| COc1cc(C(C)=O)ccc1OCc1cn(CC(=O)c2ccc(O)cc2)nn1 | -1.44% (inactive) |
| Cc1cccc(Nc2ccc(NCc3ccccc3)nn2)c1 | -1.23% (inactive) |
| O=S(=O)(NCCc1ccccc1F)c1cccc(S(=O)(=O)N2CCOCC2)c1 | -1.27% (inactive) |
| CCOC(=O)N1CCc2c(sc3nc4n(c(=O)c23)N=C(C)CS4)C1 | -1.34% (inactive) |
| COc1ccccc1N=Nc1c(C)[nH]n(-c2ccccc2)c1=O | -1.4% (inactive) |
| COc1ccccc1CCNC(=O)C(=O)NCC1OCCN1S(=O)(=O)c1ccc(OC)c(OC)c1 (centres undefined) | -1.42% (inactive) |
| Fc1ccc(CNc2ccccn2)cc1 | -1.43% (inactive) |
| Cc1cccc(C(=O)NC2CCN(CC(=O)N3CCOCC3)CC2)c1 | -1.38% (inactive) |
| COc1ccc(NC(=O)CCNS(=O)(=O)c2ccccc2F)cc1S(=O)(=O)N1CCOCC1 | -1.16% (inactive) |
| O=C(C[C@H]1C[C@H](C(=O)N2CCOCC2)[C@@]2(CCC3CCCC3)c3[nH]c4cc(-c5ccco5)ccc4c3CCN2C1=O)NCc1cccc(C(F)(F)F)c1 | 13.9% (inactive) |
| COc1ccc2[nH]cc(S(=O)(=O)c3ccc(C(C)C)cc3)c(=O)c2c1 | -1.35% (inactive) |
| C=C(C(=O)O)C1CCC2(C)CCCC(C)(O)C2C1 (centres undefined) | -1.31% (inactive) |

| Compound | activity (protection from FP59) |
| --- | --- |
| O=C(CSc1nncs1)NC(=O)NCc1ccco1 | -1.2% (inactive) |
| CCc1ccc(OCC(=O)N(Cc2cccs2)C2CCS(=O)(=O)C2)cc1 (centres undefined) | -1.29% (inactive) |
| Cc1ccc(C)c(-c2ccc(=O)n(Cc3c(F)cccc3Cl)n2)c1 | 8.52% (inactive) |
| Cc1ccc(C2=NS(=O)(=O)N(C)C(C(=O)NC3CCCC3)=C2)cc1 | -1.45% (inactive) |
| CCOc1ccc(-n2cnc3scc(-c4ccc(OC)c(OC)c4)c3c2=O)cc1 | -1.49% (inactive) |
| COc1ccc(CN2CCN(Cc3ccc(C(F)(F)F)cc3)CC2)cc1 | -1.38% (inactive) |
| CC(C)(C)OC(=O)NCCCCCNC(=O)c1[nH]cnc1C(=O)Nc1ccc(Cl)cc1 | -1.08% (inactive) |
| O=C(NNC(=O)c1ccc2ccccc2c1)Nc1ccc(F)cc1 | -1.26% (inactive) |
| C/C=C/C(=O)Nc1cccc(C2=NOC3(C2)C[C@@H](C(N)=O)N(C(=O)c2cc([N+](=O)[O-])cc([N+](=O)[O-])c2C)C3)c1 (some centres undefined) | -1.09% (inactive) |
| OCCN(Cc1ccccc1)CC(O)COc1ccc2c(c1)OCO2 (centres undefined) | -0.687% (inactive) |
| COc1ccc(C(=O)NC(C)c2cnn(-c3ccccn3)c2C)o1 (centres undefined) | -1.07% (inactive) |
| CCN1CCN(C(c2ccccc2)c2nnnn2Cc2ccc3c(c2)OCO3)CC1 (centres undefined) | -1.55% (inactive) |
| CC(C)N1CCc2c(sc(NC(=O)Cc3ccccc3)c2C(N)=O)C1 | -1.41% (inactive) |
| O=[N+]([O-])c1ccc(-c2cn3c(n2)SCC3)cc1 | -1.08% (inactive) |
| CCN(CC)CCNC(=O)/C(=C/c1cn(CC)c2ccccc12)NC(=O)c1cc(OC)c(OC)c(OC)c1 | -1.38% (inactive) |
| Cn1cccc1Cc1nnc(SCC(=O)Nc2ccc3c(c2)OCCO3)n1-c1ccc(F)cc1 | -1.19% (inactive) |
| CC1CCC(NC(=O)c2nn(C)c3c2CS(=O)(=O)c2ccccc2-3)CC1 (centres undefined) | -1.25% (inactive) |
| COc1ccc(N2CC(C(=O)Nc3nnc(SCCC4OCCO4)s3)CC2=O)cc1 (centres undefined) | -1.21% (inactive) |
| O=C(Nc1cccc(C2=NCCN2)c1)Nc1cccc(C2=NCCN2)c1 | -1.55% (inactive) |
